# Source: PubChem (several laboratories)
# Autofluor counter – flagged as autofluorescent in microsphere protease counterscreen | fluorescence intensity (test concentration not listed) | 3.1% of 360,000 active | compound autofluorescence counterscreen, microsphere flow cytometry; hits give high values | AID 624483; in the data active = fluorescence intensity above about 16000; inconclusive = no clear call, values can overlap the other calls
# GDH-TPI counter – GDH-TPI coupling enzyme inhibitors, primary screen, artefact control for M. tuberculosis FBA inhibitor project, biochemical, absorbance, full deck | GDH-TPI coupled enzyme counterscreen, NADH absorbance | inhibition, % at 4.8 µM | 1.2% of 360,000 active | AID 588335, 2011; in the data active = inhibition above about 30%;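 note: 0% = DMSO wells and 100% = wells lacking the enzyme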
# BoNT A protease – BoNT/A light chain protease inhibitors, primary screen, biochemical, flow cytometry, MLPCN library | inhibition, % at 10 µM | multiplex microsphere protease substrate cleavage | AID 588499, 2011 | 0.17% of 360,000 active; note: plate controls were buffer without enzyme for full effect and enzyme alone for no effect
# BoNT-F LC inh – BoNT/F light chain protease inhibitors, primary screen, biochemical, flow cytometry, MLPCN library; Botulinum neurotoxin type F light chain protease (Clostridium botulinum); Multiplex microsphere protease cleavage assay; inhibition, % at 10 µM; 0.22% of 360,000 active; in the data active = inhibition above about 35%, passing the limit was not always enough; inconclusive = no clear call, values can overlap the other calls; note: plate controls were buffer without enzyme for full effect and enzyme alone for no effect
# Anthrax LF inh2 – Bacillus anthracis LF protease inhibitors, primary screen, biochemical, multiplex microsphere, MLPCN library. Lethal factor (Bacillus anthracis), P15917. multiplex microsphere protease cleavage assay. inhibition, % at 10 µM. 0.12% of 360,000 active. AID 588501, 2011; note: plate controls were buffer without enzyme for full effect and enzyme alone for no effect
# Target sequence (P15917 whole entry, looked up): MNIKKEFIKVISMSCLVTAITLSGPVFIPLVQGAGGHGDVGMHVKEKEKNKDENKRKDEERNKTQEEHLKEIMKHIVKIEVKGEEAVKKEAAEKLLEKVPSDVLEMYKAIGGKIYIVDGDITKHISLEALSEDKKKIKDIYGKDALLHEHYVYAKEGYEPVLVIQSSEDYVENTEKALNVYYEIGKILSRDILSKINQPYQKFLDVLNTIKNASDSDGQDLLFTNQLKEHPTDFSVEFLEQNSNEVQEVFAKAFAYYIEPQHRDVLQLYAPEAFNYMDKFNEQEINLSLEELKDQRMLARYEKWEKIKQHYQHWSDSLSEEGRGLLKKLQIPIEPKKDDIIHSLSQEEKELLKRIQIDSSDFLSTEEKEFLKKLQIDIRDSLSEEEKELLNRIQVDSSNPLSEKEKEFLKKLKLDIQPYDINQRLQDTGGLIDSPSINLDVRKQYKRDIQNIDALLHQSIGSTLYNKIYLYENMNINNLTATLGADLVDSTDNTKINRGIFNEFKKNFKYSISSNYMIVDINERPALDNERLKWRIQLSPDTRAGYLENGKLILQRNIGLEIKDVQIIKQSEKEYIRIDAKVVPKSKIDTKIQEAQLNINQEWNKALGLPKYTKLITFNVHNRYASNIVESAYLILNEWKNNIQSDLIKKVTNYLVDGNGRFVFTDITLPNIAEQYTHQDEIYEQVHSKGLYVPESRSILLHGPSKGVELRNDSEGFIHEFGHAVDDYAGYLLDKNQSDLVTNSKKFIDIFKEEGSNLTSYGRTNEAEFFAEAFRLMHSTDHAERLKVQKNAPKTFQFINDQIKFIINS
# Mtb FBA inh – Mtb FBA enzyme inhibitors, primary screen, biochemical, fluorescence, strain H37Rv | Fructose-bisphosphate aldolase (Mycobacterium tuberculosis (strain ATCC 25618 / H37Rv)), … | purified M. tuberculosis FBA, fluorescence read-out | inhibition, % at 1 µM | 2.3% of 360,000 active; in the data active = inhibition above about 27%;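 note: 0% = vehicle and 100% = reference inhibitor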
# * hit, by the source's call; ? = inconclusive; . = no result given; + = active, no number. Shown are actives, neighbours in structure and some others; about 6.7% of the full set was active somewhere. Cut-off read from the data, not from the text of the source, unless noted: active = inhibition above about 30%; inconclusive = no clear call, values can overlap the other calls; inactive = below that.
SMILES,Autofluor counter,GDH-TPI counter,BoNT A protease,BoNT-F LC inh,Anthrax LF inh2,Mtb FBA inh
COc1ccc(-c2cc(-c3ccccc3)nc(-c3ccc4c(c3)NC(=O)CO4)c2)cc1,19614*,8,?,2,0,-2
Cc1cc(OCC(=O)Nc2ccccn2)c2c(C)c(C)c(=O)oc2c1,6171,-6,-3,-11,-2,11
CC(C)C(=O)Nc1ccc2c(c1)nc1n2CCSC1,16136*,12,1,7,-1,-1
CC1CCc2c(sc(NC(=O)c3ccc(-c4ccccc4[N+](=O)[O-])o3)c2C#N)C1 (stereo not drawn),4193,10,0,-2,-2,0
Cc1cccc(Cl)c1NC(=O)N1CCCN(c2ncccc2[N+](=O)[O-])CC1,6269,-1,0,3,3,-6
COCCNC(=O)c1ccc2c(c1)CCN2S(C)(=O)=O,?,2,0,5,0,0
Cc1cc(C(=O)N/N=C/c2ccccc2)c(C)o1,3759,4,0,0,?,0
Cc1nc2c(C(=O)NCc3ccc4c(c3)OCO4)c[nH]n2c(=O)c1Cl,25275*,7,-4,-6,2,11
CCOc1cccc(/C=C2/NC(=O)N(CC(=O)Nc3cccc(C)c3)C2=O)c1O,3643,25,0,6,4,-2
CCOc1ccc(C(=O)C[n+]2cccc3cc(C)ccc32)cc1,25078*,12,-18,79*,12,1
COc1ccc(NC(=O)Nc2ccc(OC)cc2)cc1,2403,10,1,4,6,2
O=C(Nc1nc(-c2ccccn2)cs1)c1ccccc1-n1cnnn1,4585,14,-3,-4,0,1
CCC1=NN(C(=O)c2ccccc2[N+](=O)[O-])C(O)(c2ccccc2)C1 (stereo not drawn),3769,19,0,6,-7,3
O=C(Nc1nc2ccccc2[nH]1)c1ccc(S(=O)(=O)N2CCOCC2)cc1,3493,39*,-1,-10,-6,4
O=C(/C=C/NCc1cccnc1)C(F)(F)C(F)(F)F,4226,8,0,9,5,1
Cc1c2c([n+]3n1CCC3)CC(C)(C)CC2=O,10619,0,-1,-11,-3,1
CCOC(=O)c1cc2c(=O)n3ccccc3nc2n(C(C)C)c1=NC(=O)c1c(-c2c(F)cccc2Cl)noc1C,2502,3,71*,24,34*,26
Cc1cc2nc(-c3ccc[nH]c3=O)[nH]c2cc1C,3973,26,4,?,1,+
CC1Oc2ccccc2C=C1/C=N/NC(=O)[C@@H](C)NC(=O)OC(C)(C)C (stereo partly drawn),6205,38*,0,-9,3,17
O=C(Nc1cccc(F)c1)C1CCN(C(=O)c2ccc(Br)cc2)CC1,23473*,-3,-1,-1,1,1
CC(=O)NC(c1ccco1)c1ccc2cccnc2c1O (stereo not drawn),3356,6,-1,-7,-5,2
CCOC(=O)CCc1c(C)c2ccc(OCc3nn[nH]n3)cc2oc1=O,8696,-2,0,0,1,+
Cc1cc(C(F)(F)F)c2c(N)c(C(=O)NC3CC3)sc2n1,5138,14,4,2,5,4
Nc1cc(=O)[nH]c(SCC(=O)Nc2ccc(S(=O)(=O)N3CCCC3)cc2)n1,3610,-4,0,-6,-2,-2
CC(=O)Nc1ccc(N=c2cc([N+](=O)[O-])cc(Cl)n2O)cc1,3679,0,2,18,1,-1
SMILES,Autofluor counter,GDH-TPI counter,BoNT A protease,BoNT-F LC inh,Anthrax LF inh2,Mtb FBA inh
NS(=O)(=O)c1cccc(NC(=O)COC(=O)CCC(=O)c2cccs2)c1,3007,13,0,-1,-16,0
CN(C)CCNc1oc(-c2ccccc2F)nc1C#N,6221,16,0,-10,-9,145*
COC(=O)C1=C(C)N(CCCC(=O)O)C(=O)NC1c1cccc2ccccc12 (stereo not drawn),3571,-9,-1,4,-5,1
COc1ccccc1NS(=O)(=O)c1cc(C(=O)NCc2ccco2)ccc1C,17992*,-2,9,16,2,-1
Cc1ccc(-c2nc3cc(Cl)ccc3o2)cc1,.,8,.,.,.,2
CCC(C)N=CC1=C(O)CC(c2ccccc2)CC1=O (stereo not drawn),3316,18,0,4,0,3
COC(=O)CNC(=O)CSc1nc2sc(-c3ccccc3)cc2c(=O)n1-c1ccccc1,4275,47*,1,4,-2,1
O=C(Cc1csc(N2CCOCC2)n1)N/N=C/c1ccc(F)cc1,20712*,7,6,7,2,-3
O=C(Nc1ccc(F)c(Cl)c1)Nc1ccc(Cl)cn1,2545,-1,-1,-7,-2,0
COc1ccc(/C=N/N2C(=N)SCC2=O)cc1,4599,49*,-1,-3,5,0
Cc1ccc(S(=O)(=O)c2nc(C(C)(C)C)oc2N2CCOCC2)cc1,16379*,4,0,-2,1,2
O=C(c1cccc(Br)c1)N1CCCc2ccccc21,4201,-8,-1,17,-15,0
COc1ccc(OC)c(C(C(=O)NC2CCCCC2)N(C(=O)c2snc(C(N)=O)c2N)c2ccccc2OC)c1 (stereo not drawn),2968,26,-1,-3,12,115*
CC(=O)Nc1cccc(-c2cc(NC(C)=O)c3ncc(-c4ccc(C(C)=O)cc4)n3c2)c1,2828,23,0,2,3,0
Clc1ccc(Cl)c(-c2ccc(/C=N/c3ncn[nH]3)o2)c1,22627*,11,?,1,-12,0
COc1ccccc1NC(=O)c1ccc(-n2cccn2)nc1,22967*,8,0,-2,1,-1
COc1ccccc1N(CC(=O)NC(C)(C)C)C(=O)Cn1nnc(-c2ccc(C)o2)n1,9620,-7,0,8,-7,5
O=C(CS(=O)(=O)Cc1ccccc1)N1CCN(C(=O)c2ccco2)CC1,9079,1,0,3,-7,1
